# Experimental data reported in the supplement of paper PMC7556523.
# Tested on: Sporothrix schenckii ATCC 32286
# Test: growth inhibition relative to untreated control; higher = more growth inhibition (more antifungal activity), active = 80 or more; extreme values may be limits of the assay
# Conditions: 1 µM; 48 h
# In short: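 Yeast-form cells of the reference isolates (grown 7 days in brain heart infusion broth with 2% glucose at 36°C) were exposed at 1 x 10^5 CFU/ml to library compounds at a final 1 μM for 48 h at 35°C in 5% CO2. Growth was checked by visual inspection under an inverted light microscope and quantified by spectrophotometric readings. The value is percent growth inhibition relative to untreated control. Runs were in quadruplicate.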
row,SMILES,growth inhibition
1,Oc1c(I)cc(I)c2cccnc12,94.5% (active)
2,O=C1COCc2ccc(Br)cc2N1Cc1ccc(C(F)(F)F)cc1,2.75% (inactive)
3,COCC(C)NC(=O)CSc1ncnc2sc(-c3ccccc3)cc12 (stereo not drawn),14.2% (inactive)
4,O=C(NC1CCN(c2ccnc3ccccc23)C1)c1cccc(C(F)(F)F)c1 (stereo not drawn),1.5% (inactive)
5,Nc1ccc(C(=O)Nc2ccc(-c3nc4ccccc4o3)cc2)cc1,0% (inactive)
6,Cc1cc(Cl)ccc1NC(=O)CCc1ccc(S(=O)(=O)NCC(C)C)cc1,0% (inactive)
7,Nc1ncnc2c1c(-c1cnc3ccccc3c1)nn2CC1CCNCC1,15.5% (inactive)
8,CC(c1cc(Cl)cc(Cl)c1)N(C)c1ncc2c(N)nc(N)nc2n1 (stereo not drawn),16.5% (inactive)
9,Cc1ccc(S(=O)(=O)n2cc(-c3ccnc(N)c3)c3cc(Br)cnc32)cc1,5.25% (inactive)
10,CC1=NN(c2nc3ccccc3s2)C(=O)C1Cc1cccc2ccccc12 (stereo not drawn),14.8% (inactive)
11,O=C(C1CCCCC1)N1CC(=O)N2CCc3ccccc3C2C1 (stereo not drawn),10.2% (inactive)
12,CN1CCCC1CCO[C@](C)(c1ccccc1)c1ccc(Cl)cc1 (stereo partly drawn),14.8% (inactive)
13,Nc1ncc(-c2ccc(C(F)(F)F)nc2)cc1-c1ccc(C(F)(F)F)nc1,11% (inactive)
14,COc1ccc(S(=O)(=O)Nc2ccc(CN3CCN(C(=O)c4cccc(C#N)c4)CC3)cc2)cc1,7.75% (inactive)
15,C[C@H](C(N)=O)N1CCCC[C@@H]1c1ccc(OCc2cccc(F)c2)cc1,2% (inactive)
16,CC(C)NCC(=O)Nc1cccc(C(=O)Nc2cccc(C(F)(F)F)c2)c1,3.75% (inactive)
17,NCC(=O)N1CCn2c(nc(-c3ccccc3)c2Nc2ccc3c(c2)OCO3)C1,0.5% (inactive)
18,CCc1c(C)nc(-n2nc(C)cc2NC(=O)c2ccccc2SC)[nH]c1=O,76.8% (inactive)
19,COc1cc(-c2cc(-c3ccc(S(C)(=O)=O)cc3)cnc2N)ccc1O,19.8% (inactive)

row,SMILES,growth inhibition
1,Cc1ccc(S(=O)(=O)Nc2ccc(CN3CCN(C(=O)c4cccc(C#N)c4)CC3)cc2)cc1,0.5% (inactive)
2,CC(C)(C)n1nc(Cc2ccc(F)c(Cl)c2)c2c(N)ncnc21,0% (inactive)
3,CCn1cnc2c(Nc3cc(F)cc(F)c3)nc(C#N)nc21,3.75% (inactive)
4,O=C1N(Cc2cc3ccccc3s2)CC2CN(Cc3ccccc3)CCN12 (stereo not drawn),4.5% (inactive)
5,CCC(=O)Nc1ccccc1C(=O)Nc1ccccn1,1.5% (inactive)
6,O=C(NC1CCCCC1)N1CCN(Cc2ccc3c(c2)OCO3)CC1,17.2% (inactive)
7,CC(C)(C)C(=O)N(CCCCCCN1C[C@H](O)[C@@H](O)[C@H](O)[C@H]1CO)C1CCCCCC1,8% (inactive)
8,O[C@@H](c1cc(C(F)(F)F)nc2c(C(F)(F)F)cccc12)[C@H]1CCCCN1,15.2% (inactive)
9,COc1ccc(-c2cc(NC(=O)c3ccc(F)cc3Cl)ccc2OC)cc1,6.75% (inactive)
10,CNC(=O)c1cc(S(=O)(=O)N2CCN(c3ccccn3)CC2)cs1,18.2% (inactive)
11,O=C(Nc1ccc2c(c1)B(O)OC2)c1ccccc1C(F)(F)F,20.5% (inactive)
12,CC(C)(C)OC(=O)N1CCN(c2cc(-c3ccc(Oc4ccccc4)cc3)n[nH]2)CC1,0% (inactive)
13,CCCn1c(CNc2ccccc2O)nc2ccccc21,13.2% (inactive)
14,O=C1[C@@H](Oc2ccccc2)[C@@H](c2ccc(Cl)cc2)N1CCn1cnc2c(NCc3ccccc3)ncnc21,17.8% (inactive)
15,CCOc1ccc(-c2nc(CNCCc3ccc(F)cc3)cs2)cc1,15.5% (inactive)
16,CCOC(=O)c1noc(N)c1-c1ccccc1,0% (inactive)
17,CCCCN(CCCC)c1c(C#N)cc(S(=O)(=O)Nc2ccccc2)cc1C#N,23.8% (inactive)
18,O=C(c1cc2ccccc2o1)N1CCN(Cc2ccc3c(c2)OCO3)CC1,7.25% (inactive)
19,c1ccc(-c2[nH]c3ccccc3c2C(c2ccccn2)N2CCCC2)cc1 (stereo not drawn),12.2% (inactive)
